19 molecules from PubChem BioAssay (EPA / NIEHS) can be followed below.

Each structure is given as a SMILES string. Values joined by “and” are separate entries in the source; they are usually repeats but may differ in a detail not shown here. Equal values may be shown once. Records with an inconclusive call do not appear. Where a structure was tested more than once in an assay, its records may differ in their call. Active and inactive are the calls of the source. Rule for the calls, unless noted: active = hit-call score of the fitted dose curve at least 0.9, where 1 is the maximum; inconclusive = response in the unintended direction; inactive = score below 0.9.

The target of experiment [1] is Agonist Androgen Response Element (ARE), AR (gene 367) (UniProt P10275). Kind of experiment: OT_AR_ARELUC_AG_1440: Odyssey Thera (OT) 24-hour CHO-K1 Luciferase Assay for Agonist Androgen Response Element (ARE) (AID 2283379). Put shortly:
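CHO-K1 cells carrying an ARE-driven luciferase reporter were exposed to compounds for 24 h. Luminescence was then read after adding a D-luciferin/ATP mix, and activity was scored as a gain in signal over DMSO vehicle.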

For experiment [2], the target named is Retinoic acid receptor RXR-alpha (Homo sapiens) (UniProt P19793). Nature of the experiment: OT_NURR1_NURR1RXRa_0480: Odyssey Thera (OT) 8-hour HEK293T Protein Complementation Assay for Nurr1/retinoid X receptor (RXR) (AID 2283385). Put shortly:
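HEK293T cells expressing Nurr1 and RXRα fused to reporter fragments were dosed with compound for 8 hours. Complex formation was read as fluorescence intensity and analysed as gain of signal against DMSO as baseline.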

For experiment [3] the target is unchanged. Nature of the experiment: OT_NURR1_NURR1RXRa_1440: Odyssey Thera (OT) 24-hour HEK293T Protein Complementation Assay for Nurr1/retinoid X receptor (RXR) (AID 2283386). The method, boiled down:
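HEK293T cells were dosed with compound and read 24 h later by fluorescence intensity in a protein-fragment complementation format, where Nurr1–RXRα interaction reconstitutes a split reporter. Activity was fitted as gain of signal relative to DMSO baseline.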

Experiment [4] has as its target Peroxisome proliferator-activated receptor gamma (Homo sapiens) (UniProt P37231). Nature of the experiment: OT_PPARg_PPARgSRC1_0480: Odyssey Thera (OT) 8-hour Protein-Complementation Assay for Peroxisome Proliferator-activated Receptor Gamma / SRC-1 Co-activator (AID 2283387).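 Note: nuclear to cytoplasmic split Venus YFP fluorescence ratio reporting PPARg SRC-1 interaction.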 The method, boiled down:
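Protein-fragment complementation of split Venus YFP reports PPARg/SRC-1 interaction in HEK293T (transfected 48 h before treatment), exposed 8 h. Readout: N/C fluorescence ratio at 488 nm from imaging, Draq5 for segmentation, positive fit relative to DMSO.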

For experiment [5] the target is unchanged. Nature of the experiment: OT_PPARg_PPARgSRC1_1440: Odyssey Thera (OT) 24-hour Protein-Complementation Assay for Peroxisome Proliferator-activated Receptor Gamma/ SRC-1 Co-activator (AID 2283388).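 Note: nuclear to cytoplasmic ratio of reconstituted Venus YFP fluorescence in fixed imaged cells.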 Put shortly:
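Protein-fragment complementation between PPARg and coactivator SRC-1 was measured by fluorescence imaging in transiently transfected HEK293T cells after 24 h treatment. Signal was quantified as N/C ratio in the 488 nm channel, with DMSO as negative control.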

Experiment [6] can be described thus: CEETOX_H295R_OHPREG: CeeTox H295R High-throughput Steroidogenesis Assay for OH-Pregnenolone (OHPREG) (AID 2283434; active = hit-call score of the fitted dose curve at least 0.9, where 1 is the maximum; inactive = score below 0.9). To be noted: actives raise or lower the signal. Put shortly: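 H295R cells pre-stimulated 48 h with 10 uM forskolin, then exposed 48 h to chemical in 0.1% DMSO. 17alpha-hydroxypregnenolone in medium quantified by MTBE extraction and HPLC-MS/MS; bidirectional fit versus DMSO, viability checked by MTT.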

Experiment [7] can be described thus: CEETOX_H295R_OHPROG: CeeTox H295R High-throughput Steroidogenesis Assay for OH-Progesterone (OHPROG) (AID 2283435; active = hit-call score of the fitted dose curve at least 0.9, where 1 is the maximum; inactive = score below 0.9). To be noted: actives raise or lower the signal. The method, boiled down: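 H295R human adrenal cells were prestimulated 48 h with 10 uM forskolin, then exposed 48 h to test chemical (0.1% DMSO final). 17alpha-hydroxyprogesterone in medium was measured by HPLC-MS/MS after MTBE extraction; bidirectional fitting vs DMSO.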

The nature of experiment [8]: CEETOX_H295R_ANDR: CeeTox H295R High-throughput Steroidogenesis Assay for Androstenedione (ANDR) (AID 2283436; active = hit-call score of the fitted dose curve at least 0.9, where 1 is the maximum; inactive = score below 0.9). To be noted: actives raise or lower the signal. The method, boiled down: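 H295R cells, following OECD 456 with minor changes, exposed to chemicals for 48 h. Androstenedione in the medium was quantified by HPLC-MS/MS after MTBE extraction. Fitting was bidirectional versus DMSO; chemicals were diluted until MTT viability was ≥70%.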

Experiment [9] deals with Estrogen receptor beta (Homo sapiens) (UniProt Q92731). Kind of experiment: OT_ER_ERbERb_1440: Odyssey Thera (OT) 24-hour HEK293T Protein-Complementation Assay for Estrogen Receptor-beta/-beta Homodimer (AID 2283380).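 Note: scored as signal increase over DMSO baseline for both agonists and antagonists.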 Put shortly: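 HEK293T cells stably expressing ER beta LBD (aa 310-547) homodimer fragment-complementation reporter, dosed 24 h. Cells formaldehyde-fixed, Draq5-stained; gain in nuclear (agonist) or nuclear plus cytoplasmic (antagonist) fluorescence versus DMSO read by laser scanning cytometry.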

Experiment [10] concerns the target Estrogen receptor (Homo sapiens) (UniProt P03372). Nature of the experiment: OT_ERa_GFPERaERE_0480: Odyssey Thera (OT) 8-hour HeLa Transcription Induction Assay for Estrogen Receptor (AID 2283381; active = hit-call score of the fitted dose curve at least 0.9, where 1 is the maximum; inactive = score below 0.9). The method, boiled down: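 HeLa cells dosed with compound and imaged by fluorescence microscopy at 8 h; GFP induction from an ERE reporter quantified by high-content image analysis and fitted as gain of signal against DMSO baseline.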

Experiment [11] has the same target. Kind of experiment: OT_ERa_GFPERaERE_0120: Odyssey Thera (OT) 2-hour HeLa Transcription Induction Assay for Estrogen Receptor (AID 2283382). Put shortly:
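HeLa cells were dosed with test chemical and read 2 hours later for GFP-ERα/ERE-linked fluorescent protein induction by fluorescence microscopy. Gain-of-signal was fitted relative to DMSO baseline, quantified by high content image analysis.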

Experiment [12] has as its target Bile acid receptor (Homo sapiens) (UniProt Q96RI1). Nature of the experiment: OT_FXR_FXRSRC1_0480: Odyssey Thera (OT) 8-hour HEK293T Protein-Complementation Assay for Farnesoid X receptor/SRC-1 Co-activator (AID 2283383). The method, boiled down:
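HEK293T cells expressing FXR and SRC-1 fused to reporter fragments were dosed with compound for 8 h; fluorescence from the reconstituted reporter marked co-activator recruitment. Gain of signal was fitted against the DMSO baseline.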

Experiment [13] shares this target. Kind of experiment: OT_FXR_FXRSRC1_1440: Odyssey Thera (OT) 24-hour HEK293T Protein-Complementation Assay for Farnesoid X receptor/SRC-1 Co-activator (AID 2283384). Put shortly: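 HEK293T cells were dosed with compound and read 24 h later by fluorescence intensity from protein-fragment complementation reporting FXR/SRC-1 co-activator interaction. Gain of signal was fitted relative to DMSO negative control as baseline.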

A short description of experiment [14]: CEETOX_H295R_11DCORT: CeeTox H295R High-throughput Steroidogenesis Assay for 11-Deoxycortisol (11DCORT) (AID 2283432; active = hit-call score of the fitted dose curve at least 0.9, where 1 is the maximum; inactive = score below 0.9;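 for AC50: 11-deoxycortisol secreted into the medium measured by LC-MS/MS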). As to conditions: actives raise or lower the signal. The method, boiled down:
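Human adrenal H295R cells were prestimulated with 10 uM forskolin for 48 h, then exposed to test chemical (0.1% DMSO final) for 48 h. Medium 11-deoxycortisol was quantified by MTBE extraction and HPLC-MS/MS; bidirectional fitting relative to DMSO.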

Experiment [15] in a line: CEETOX_H295R_CORTIC: CeeTox H295R High-throughput Steroidogenesis Assay for Corticosterone (CORTIC) (AID 2283437; active = hit-call score of the fitted dose curve at least 0.9, where 1 is the maximum; inactive = score below 0.9;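 note: corticosterone secreted into medium quantified by mass spectrometry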). As to conditions: actives raise or lower the signal. Put shortly: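 H295R adrenal cells prestimulated 48 hours with 10 uM forskolin, then exposed 48 hours to chemical in 0.1% DMSO. Corticosterone in medium measured by HPLC-MS/MS after MTBE extraction; MTT viability in the same wells; bidirectional fit versus DMSO.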

Experiment [16] can be described thus: CEETOX_H295R_CORTISOL: CeeTox H295R High-throughput Steroidogenesis Assay for Cortisol (AID 2283438; active = hit-call score of the fitted dose curve at least 0.9, where 1 is the maximum; inactive = score below 0.9;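 note: cortisol secreted into medium quantified by LC-MS/MS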). To be noted: actives raise or lower the signal. The method, boiled down: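 H295R human adrenal cells were prestimulated 48 h with 10 uM forskolin, then exposed 48 h to test chemical (0.1% DMSO final). Medium cortisol was quantified by HPLC-MS/MS after MTBE extraction; bidirectional fitting relative to DMSO baseline.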

The nature of experiment [17]: CEETOX_H295R_DOC: CeeTox H295R High-throughput Steroidogenesis Assay for DOC (AID 2283439; active = hit-call score of the fitted dose curve at least 0.9, where 1 is the maximum; inactive = score below 0.9). To be noted: actives raise or lower the signal. The method, boiled down: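 H295R adrenal cells prestimulated 48 h with 10 uM forskolin, then exposed 48 h to test chemical (0.1% DMSO final). Medium 11-deoxycorticosterone extracted with MTBE, quantified by HPLC-MS/MS; bidirectional fit versus DMSO baseline; MTT viability in same wells.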

Sequence of Retinoic acid receptor RXR-alpha (Homo sapiens) (P19793 whole entry, looked up, the tested form may be a part): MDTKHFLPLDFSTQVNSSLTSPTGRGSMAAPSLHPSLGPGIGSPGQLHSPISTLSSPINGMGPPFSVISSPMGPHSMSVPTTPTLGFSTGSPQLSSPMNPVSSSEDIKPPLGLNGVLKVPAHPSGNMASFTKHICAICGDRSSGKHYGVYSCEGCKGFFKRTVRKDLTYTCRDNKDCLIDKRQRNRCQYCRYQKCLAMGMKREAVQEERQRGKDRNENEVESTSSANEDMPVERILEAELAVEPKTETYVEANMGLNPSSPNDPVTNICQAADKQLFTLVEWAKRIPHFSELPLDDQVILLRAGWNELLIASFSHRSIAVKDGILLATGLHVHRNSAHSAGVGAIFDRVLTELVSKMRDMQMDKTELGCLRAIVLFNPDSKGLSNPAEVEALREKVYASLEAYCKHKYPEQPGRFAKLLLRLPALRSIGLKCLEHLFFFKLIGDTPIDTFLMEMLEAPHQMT
Sequence of Agonist Androgen Response Element (ARE), AR (gene 367) (P10275 whole entry, looked up): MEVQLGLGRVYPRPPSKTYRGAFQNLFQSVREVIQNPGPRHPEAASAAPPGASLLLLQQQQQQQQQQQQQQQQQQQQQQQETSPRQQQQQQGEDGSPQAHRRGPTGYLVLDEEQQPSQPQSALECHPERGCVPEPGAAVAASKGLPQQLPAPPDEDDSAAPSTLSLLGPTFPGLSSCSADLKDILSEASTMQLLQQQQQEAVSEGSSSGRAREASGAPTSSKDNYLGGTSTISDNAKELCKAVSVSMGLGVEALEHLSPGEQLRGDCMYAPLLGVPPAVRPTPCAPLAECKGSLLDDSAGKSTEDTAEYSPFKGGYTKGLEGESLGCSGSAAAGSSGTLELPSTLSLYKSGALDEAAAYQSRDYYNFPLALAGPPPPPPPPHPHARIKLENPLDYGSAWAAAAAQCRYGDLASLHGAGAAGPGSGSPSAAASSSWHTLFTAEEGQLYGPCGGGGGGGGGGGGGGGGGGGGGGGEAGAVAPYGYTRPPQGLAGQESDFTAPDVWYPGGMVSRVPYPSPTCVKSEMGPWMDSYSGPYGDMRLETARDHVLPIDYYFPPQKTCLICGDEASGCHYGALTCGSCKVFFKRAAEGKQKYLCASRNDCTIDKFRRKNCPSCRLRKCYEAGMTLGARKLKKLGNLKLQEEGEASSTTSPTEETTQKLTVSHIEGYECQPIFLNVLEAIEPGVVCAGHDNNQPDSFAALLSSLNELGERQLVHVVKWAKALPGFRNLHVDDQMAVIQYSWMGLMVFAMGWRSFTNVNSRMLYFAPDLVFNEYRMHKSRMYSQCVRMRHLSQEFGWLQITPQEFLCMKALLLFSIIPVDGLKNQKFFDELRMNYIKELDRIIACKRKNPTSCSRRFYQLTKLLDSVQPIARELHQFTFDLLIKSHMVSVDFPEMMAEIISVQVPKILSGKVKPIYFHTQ
Sequence of Estrogen receptor (Homo sapiens) (P03372 whole entry, looked up): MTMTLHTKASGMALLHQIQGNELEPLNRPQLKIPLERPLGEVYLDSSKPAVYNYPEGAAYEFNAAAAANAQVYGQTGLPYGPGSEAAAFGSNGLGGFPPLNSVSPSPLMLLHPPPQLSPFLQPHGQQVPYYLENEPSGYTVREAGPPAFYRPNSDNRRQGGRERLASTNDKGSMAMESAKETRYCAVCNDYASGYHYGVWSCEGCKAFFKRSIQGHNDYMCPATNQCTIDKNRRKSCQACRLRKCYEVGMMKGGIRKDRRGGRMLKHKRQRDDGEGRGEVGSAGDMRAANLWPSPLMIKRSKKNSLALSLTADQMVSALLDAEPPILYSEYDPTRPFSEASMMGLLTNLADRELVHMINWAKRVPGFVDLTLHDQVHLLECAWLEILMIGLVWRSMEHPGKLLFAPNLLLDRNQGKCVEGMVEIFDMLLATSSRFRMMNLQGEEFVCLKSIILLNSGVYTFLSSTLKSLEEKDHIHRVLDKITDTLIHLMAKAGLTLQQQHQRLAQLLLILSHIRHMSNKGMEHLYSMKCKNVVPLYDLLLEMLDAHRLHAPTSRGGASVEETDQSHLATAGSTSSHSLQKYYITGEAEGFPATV
Sequence of Bile acid receptor (Homo sapiens) (Q96RI1 whole entry, looked up, the tested form may be a part): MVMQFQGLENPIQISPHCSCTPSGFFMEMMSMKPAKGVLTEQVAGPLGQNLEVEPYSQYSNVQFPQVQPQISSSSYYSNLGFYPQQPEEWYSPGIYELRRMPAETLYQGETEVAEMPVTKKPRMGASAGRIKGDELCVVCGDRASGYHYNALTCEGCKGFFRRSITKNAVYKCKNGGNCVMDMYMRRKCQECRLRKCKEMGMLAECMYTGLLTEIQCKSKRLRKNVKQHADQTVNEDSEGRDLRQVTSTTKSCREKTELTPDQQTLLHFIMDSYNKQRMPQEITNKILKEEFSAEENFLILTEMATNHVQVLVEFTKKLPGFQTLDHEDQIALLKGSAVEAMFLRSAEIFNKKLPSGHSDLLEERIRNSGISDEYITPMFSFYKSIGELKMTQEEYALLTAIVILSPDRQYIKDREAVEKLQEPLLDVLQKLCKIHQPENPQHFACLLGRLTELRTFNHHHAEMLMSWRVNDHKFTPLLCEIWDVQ
Sequence of Estrogen receptor beta (Homo sapiens) (Q92731 whole entry, looked up, the tested form may be a part): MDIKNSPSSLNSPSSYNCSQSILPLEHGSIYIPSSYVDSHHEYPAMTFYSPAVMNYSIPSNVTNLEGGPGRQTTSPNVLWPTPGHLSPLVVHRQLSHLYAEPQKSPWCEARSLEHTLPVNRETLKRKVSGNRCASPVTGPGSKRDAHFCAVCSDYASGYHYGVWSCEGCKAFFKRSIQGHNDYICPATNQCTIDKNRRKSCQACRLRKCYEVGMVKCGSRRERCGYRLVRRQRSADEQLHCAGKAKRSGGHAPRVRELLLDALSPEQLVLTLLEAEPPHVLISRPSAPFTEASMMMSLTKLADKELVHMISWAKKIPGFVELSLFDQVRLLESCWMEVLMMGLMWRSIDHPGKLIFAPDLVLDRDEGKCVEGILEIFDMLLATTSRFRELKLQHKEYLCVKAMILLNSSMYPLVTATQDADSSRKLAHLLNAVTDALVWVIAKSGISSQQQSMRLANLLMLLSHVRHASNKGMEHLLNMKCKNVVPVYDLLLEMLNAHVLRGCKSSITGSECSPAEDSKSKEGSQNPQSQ
Sequence of Peroxisome proliferator-activated receptor gamma (Homo sapiens) (P37231 whole entry, looked up, the tested form may be a part): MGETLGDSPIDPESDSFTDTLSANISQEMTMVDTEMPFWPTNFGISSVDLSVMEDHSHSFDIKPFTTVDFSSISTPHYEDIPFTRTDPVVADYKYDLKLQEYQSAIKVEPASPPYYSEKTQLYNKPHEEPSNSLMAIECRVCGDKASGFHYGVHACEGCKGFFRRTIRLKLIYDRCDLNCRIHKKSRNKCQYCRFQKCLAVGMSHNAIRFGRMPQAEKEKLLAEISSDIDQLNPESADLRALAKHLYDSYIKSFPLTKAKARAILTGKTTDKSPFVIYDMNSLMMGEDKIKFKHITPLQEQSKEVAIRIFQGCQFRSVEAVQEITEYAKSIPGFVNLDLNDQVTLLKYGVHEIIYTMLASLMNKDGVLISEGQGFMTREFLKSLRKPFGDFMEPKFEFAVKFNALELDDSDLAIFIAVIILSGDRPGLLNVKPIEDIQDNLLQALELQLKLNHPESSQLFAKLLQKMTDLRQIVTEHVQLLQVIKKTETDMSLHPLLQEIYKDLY

Turning to `Cc1ccccc1CO[C@@H]1C[C@@]2(C(C)C)CC[C@]1(C)O2`, the call in experiment [1], in experiment [3], in experiment [4], in experiment [5] and in experiment [7] was inactive. Besides, the AC50 in experiment [2] was 81.2 µM (active); in [6], 50 µM (active); in experiment [8], 50 µM (active).
For `Cc1ccccc1[N+](=O)[O-]`, the call in experiment [9], in experiment [10], in [11], in experiment [2], in experiment [3] and in experiment [4] was inactive. Further, the outcome in [5] was inactive.
With `Clc1ccc(C(Cl)(Cl)Cl)cc1`, the result in experiment [10], in [11], in experiment [12], in experiment [13], in experiment [2] and in experiment [3] was inactive. Moreover, the molecule was classed as inactive in [4] and in [5].
On to `CC1=C2C[C@H]3[C@@H](CC=C4C[C@@H](O)CC[C@@]43C)[C@@H]2CC[C@]12O[C@@H]1C[C@H](C)CN[C@H]1[C@H]2C`, for which the result in experiment [1], in experiment [10], in experiment [11], in [12], in [13] and in [2] was inactive. The molecule was classed as inactive in experiment [3], in experiment [4], in experiment [5], in experiment [14], in experiment [8] and in experiment [15]. Also, the outcome in [16] and in experiment [17] was inactive.
`Sc1ccccc1`: the call in experiment [10] and in [11] was inactive.
As to `CCSC(=O)N(CC)C1CCCCC1`, the molecule was classed as inactive in experiment [10], in experiment [11], in experiment [12], in [13], in experiment [2] and in experiment [4]. Moreover, the result in [5], in experiment [14], in [7], in experiment [15], in experiment [16] and in [17] was inactive.
Consider `CCOP(=S)(OCC)SCSC(C)(C)C`, for which the result in experiment [10], in experiment [11], in [2], in [3], in [4] and in experiment [5] was inactive. For the same molecule, the AC50 in experiment [6] is 37 µM (active).
Regarding `O=C(NC(=O)c1cc(F)c(F)cc1Cl)Nc1cc(F)ccc1N1CCC(C(=O)O)CC1`, the outcome in experiment [10], in experiment [11], in [2], in experiment [3], in [4] and in [5] was inactive.
`Cc1cccc([N+](=O)[O-])c1`: the call in experiment [10], in experiment [11], in [4] and in [5] was inactive.
For the molecule `ClC1=C(Cl)[C@]2(Cl)[C@@H]3[C@@H](Cl)[C@H]4O[C@H]4[C@@H]3C1(Cl)C2(Cl)Cl`, the concentration at half-maximal activity (AC50) in experiment [9] is 14.4 µM (active); in [2] it was 79.6 µM (active); in experiment [3], 86 µM (active). Further, the molecule was classed as inactive in experiment [10], in experiment [11], in [2], in experiment [3], in experiment [4] and in experiment [5].
`CCC(C)(CC)c1cc(NC(=O)c2c(OC)cccc2OC)on1`: the molecule was classed as inactive in experiment [9], in [2], in experiment [3], in experiment [4], in experiment [5] and in experiment [6]. For the same molecule, the molecule was called inactive in [7].
`CN(C)CCO`: the call in [9], in experiment [10], in experiment [11], in [2], in experiment [3] and in experiment [4] was inactive. The call in [5] was inactive.
Consider `ClC1=C(Cl)[C@]2(Cl)[C@@H]3[C@@H]4C[C@@H]([C@H]5O[C@@H]45)[C@@H]3[C@@]1(Cl)C2(Cl)Cl`, for which the result in experiment [10], in experiment [11], in experiment [3], in [4] and in experiment [5] was inactive. In experiment [2], the AC50 was 77.7 µM (active) and 81.5 µM (active).
Turning to `c1cc2ccc3cccc4ccc(c1)c2c34`, the molecule was called inactive in [1], in [10], in experiment [11], in [12], in experiment [13] and in [2]. In addition, the molecule was called inactive in experiment [3], in experiment [4], in [5], in [15] and in experiment [16]. For the same molecule, the AC50 in experiment [14] is 26.5 µM (active); in experiment [6], 15.8 µM (active); in [7], 27.1 µM (active); in experiment [8], 35.9 µM (active); in experiment [17], 14.5 µM (active).
With `O=S(=O)(O)C(F)(F)C(F)(F)C(F)(F)C(F)(F)C(F)(F)C(F)(F)F`, the molecule was called inactive in [10], in experiment [11], in experiment [13], in [2], in experiment [3] and in experiment [4]. Besides, the outcome in experiment [5] was inactive.
`CN(C)c1nc(=O)n(C2CCCCC2)c(=O)n1C`: the call in experiment [9], in experiment [10], in [11], in experiment [12], in experiment [13] and in experiment [2] was inactive. Further, the result in experiment [3], in [4] and in [5] was inactive.
In the case of `Clc1ccc(Cl)cc1`, the result in experiment [9], in experiment [10], in experiment [11], in [2], in [4] and in experiment [5] was inactive.
Consider `COc1ccc(O)c(C(C)(C)C)c1`, for which the AC50 in experiment [9] is 57.3 µM (active). Also, the call in experiment [10], in experiment [11], in experiment [12], in [13], in [2] and in experiment [3] was inactive. Further, the result in experiment [4] and in experiment [5] was inactive.
Consider `C=CC(N)=O`, for which the molecule was called inactive in [10], in experiment [11], in experiment [2], in experiment [3], in experiment [14] and in experiment [15]. The molecule was called inactive in experiment [16] and in experiment [17].
